Drawing on ChEMBL document CHEMBL1961873, “Compounds: GSK PKIS; Assays: Nanosyn kinase panel” (2012), this text covers inhibition for eight molecules.

The target of experiment [1] is T1, Inhibitor of nuclear factor kappa-B kinase subunit epsilon (Homo sapiens) (UniProt Q14164).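 Also: reported values are averaged percent inhibition figures against human IKKε.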
T1 sequence (whole entry): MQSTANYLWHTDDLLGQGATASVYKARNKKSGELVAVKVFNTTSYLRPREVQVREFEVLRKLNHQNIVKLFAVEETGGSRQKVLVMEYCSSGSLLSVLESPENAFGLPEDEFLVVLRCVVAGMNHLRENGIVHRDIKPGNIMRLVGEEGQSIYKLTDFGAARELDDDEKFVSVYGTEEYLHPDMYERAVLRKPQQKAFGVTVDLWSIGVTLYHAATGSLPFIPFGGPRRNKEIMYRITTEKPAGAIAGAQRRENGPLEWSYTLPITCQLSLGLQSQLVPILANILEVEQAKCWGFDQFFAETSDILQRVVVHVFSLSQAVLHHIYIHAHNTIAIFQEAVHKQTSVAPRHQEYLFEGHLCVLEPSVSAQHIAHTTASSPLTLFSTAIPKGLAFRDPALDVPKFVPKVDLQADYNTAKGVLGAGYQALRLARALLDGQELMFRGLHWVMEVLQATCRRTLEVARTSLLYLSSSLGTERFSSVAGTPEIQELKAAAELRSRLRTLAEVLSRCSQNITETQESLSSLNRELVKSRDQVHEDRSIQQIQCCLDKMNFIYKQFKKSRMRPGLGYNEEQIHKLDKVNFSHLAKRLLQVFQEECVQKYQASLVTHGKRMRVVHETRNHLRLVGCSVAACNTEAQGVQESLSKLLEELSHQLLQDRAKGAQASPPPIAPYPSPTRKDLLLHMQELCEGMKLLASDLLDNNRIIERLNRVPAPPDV
The settings on record: at 1 µM.

Experiment [2] concerns the target T2, Serine/threonine-protein kinase Nek1 (Homo sapiens) (UniProt Q96PY6).
T2 sequence (whole entry): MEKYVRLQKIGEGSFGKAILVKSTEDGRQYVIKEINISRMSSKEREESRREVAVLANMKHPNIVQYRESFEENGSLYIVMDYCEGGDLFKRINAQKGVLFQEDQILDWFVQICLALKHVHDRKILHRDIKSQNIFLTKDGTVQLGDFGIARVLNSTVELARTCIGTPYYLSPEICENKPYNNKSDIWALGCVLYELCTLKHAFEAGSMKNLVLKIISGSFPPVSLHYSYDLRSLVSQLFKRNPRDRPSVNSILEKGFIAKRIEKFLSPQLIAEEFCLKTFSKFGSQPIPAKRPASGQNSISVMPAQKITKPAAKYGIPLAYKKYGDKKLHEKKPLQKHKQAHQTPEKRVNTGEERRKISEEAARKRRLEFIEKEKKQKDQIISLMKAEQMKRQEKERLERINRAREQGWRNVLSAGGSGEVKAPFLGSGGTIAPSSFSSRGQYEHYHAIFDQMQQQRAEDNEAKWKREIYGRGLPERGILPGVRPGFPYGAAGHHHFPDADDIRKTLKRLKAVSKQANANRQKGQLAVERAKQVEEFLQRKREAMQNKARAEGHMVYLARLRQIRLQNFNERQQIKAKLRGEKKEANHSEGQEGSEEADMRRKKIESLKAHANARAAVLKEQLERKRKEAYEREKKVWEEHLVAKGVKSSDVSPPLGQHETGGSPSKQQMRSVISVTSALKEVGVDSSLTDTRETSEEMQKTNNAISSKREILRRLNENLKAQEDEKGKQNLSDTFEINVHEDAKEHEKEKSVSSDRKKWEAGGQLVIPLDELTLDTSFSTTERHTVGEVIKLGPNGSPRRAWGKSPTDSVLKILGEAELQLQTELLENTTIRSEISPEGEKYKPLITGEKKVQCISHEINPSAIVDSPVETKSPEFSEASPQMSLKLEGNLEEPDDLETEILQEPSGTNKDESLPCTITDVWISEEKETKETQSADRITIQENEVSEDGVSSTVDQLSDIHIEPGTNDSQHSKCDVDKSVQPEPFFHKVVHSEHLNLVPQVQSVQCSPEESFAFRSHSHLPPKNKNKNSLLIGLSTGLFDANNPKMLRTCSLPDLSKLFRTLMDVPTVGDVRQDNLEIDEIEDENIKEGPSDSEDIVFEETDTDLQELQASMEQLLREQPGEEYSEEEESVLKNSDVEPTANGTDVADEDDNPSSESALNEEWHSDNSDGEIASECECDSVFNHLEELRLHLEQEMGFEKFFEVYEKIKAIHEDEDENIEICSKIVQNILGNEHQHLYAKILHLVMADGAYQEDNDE
The settings on record: at 0.1 µM.

In experiment [3] the target is T2, Serine/threonine-protein kinase Nek1 (Homo sapiens). Conditions: at 1 µM.
Experiment [4] deals with T3, Serine/threonine-protein kinase Nek2 (Homo sapiens) (UniProt P51955).
T3 sequence (whole entry): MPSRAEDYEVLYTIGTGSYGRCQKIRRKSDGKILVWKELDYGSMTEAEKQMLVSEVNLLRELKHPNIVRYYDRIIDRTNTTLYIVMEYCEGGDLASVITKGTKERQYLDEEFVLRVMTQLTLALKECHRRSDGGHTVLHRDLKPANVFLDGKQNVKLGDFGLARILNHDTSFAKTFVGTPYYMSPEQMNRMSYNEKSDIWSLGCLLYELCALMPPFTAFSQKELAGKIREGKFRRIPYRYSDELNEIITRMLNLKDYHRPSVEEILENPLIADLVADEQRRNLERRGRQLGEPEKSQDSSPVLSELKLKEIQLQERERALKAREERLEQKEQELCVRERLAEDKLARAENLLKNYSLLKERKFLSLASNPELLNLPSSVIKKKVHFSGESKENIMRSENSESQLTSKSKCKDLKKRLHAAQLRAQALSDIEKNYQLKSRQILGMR
Conditions: at 0.1 µM.

The target in experiment [5] is T3, Serine/threonine-protein kinase Nek2 (Homo sapiens). The settings on record: at 1 µM.
The target of experiment [6] is Serine/threonine-protein kinase Nek6 (Homo sapiens) (UniProt Q9HC98). The settings on record: at 0.1 µM.
Chain of Serine/threonine-protein kinase Nek6 (Homo sapiens) (Q9HC98 whole entry): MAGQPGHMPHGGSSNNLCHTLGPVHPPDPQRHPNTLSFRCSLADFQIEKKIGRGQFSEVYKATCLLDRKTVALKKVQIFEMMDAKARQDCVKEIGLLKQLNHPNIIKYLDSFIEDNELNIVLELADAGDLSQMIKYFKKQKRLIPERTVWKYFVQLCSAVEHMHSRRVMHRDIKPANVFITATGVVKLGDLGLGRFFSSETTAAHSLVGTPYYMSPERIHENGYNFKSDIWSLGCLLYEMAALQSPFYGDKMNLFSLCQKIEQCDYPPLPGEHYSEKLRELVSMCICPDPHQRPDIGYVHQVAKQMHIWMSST
Experiment [7] shares this target. The settings on record: at 1 µM.
The target of experiment [8] is Serine/threonine-protein kinase Nek7 (Homo sapiens) (UniProt Q8TDX7). Conditions: at 0.1 µM.
Chain of Serine/threonine-protein kinase Nek7 (Homo sapiens) (Q8TDX7 whole entry, looked up): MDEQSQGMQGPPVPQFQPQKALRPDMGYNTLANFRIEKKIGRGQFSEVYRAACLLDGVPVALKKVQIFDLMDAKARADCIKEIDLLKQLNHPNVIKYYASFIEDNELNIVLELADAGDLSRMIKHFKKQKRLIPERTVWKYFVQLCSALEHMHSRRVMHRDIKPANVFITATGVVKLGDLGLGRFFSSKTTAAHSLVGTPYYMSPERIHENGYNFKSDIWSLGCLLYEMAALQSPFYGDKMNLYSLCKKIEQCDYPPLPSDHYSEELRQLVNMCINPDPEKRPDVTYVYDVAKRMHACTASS
Experiment [9] has the same target. The settings on record: at 1 µM.
Experiment [10] deals with T4, Serine/threonine-protein kinase Nek9 (Homo sapiens) (UniProt Q8TD19).
T4 sequence (whole entry): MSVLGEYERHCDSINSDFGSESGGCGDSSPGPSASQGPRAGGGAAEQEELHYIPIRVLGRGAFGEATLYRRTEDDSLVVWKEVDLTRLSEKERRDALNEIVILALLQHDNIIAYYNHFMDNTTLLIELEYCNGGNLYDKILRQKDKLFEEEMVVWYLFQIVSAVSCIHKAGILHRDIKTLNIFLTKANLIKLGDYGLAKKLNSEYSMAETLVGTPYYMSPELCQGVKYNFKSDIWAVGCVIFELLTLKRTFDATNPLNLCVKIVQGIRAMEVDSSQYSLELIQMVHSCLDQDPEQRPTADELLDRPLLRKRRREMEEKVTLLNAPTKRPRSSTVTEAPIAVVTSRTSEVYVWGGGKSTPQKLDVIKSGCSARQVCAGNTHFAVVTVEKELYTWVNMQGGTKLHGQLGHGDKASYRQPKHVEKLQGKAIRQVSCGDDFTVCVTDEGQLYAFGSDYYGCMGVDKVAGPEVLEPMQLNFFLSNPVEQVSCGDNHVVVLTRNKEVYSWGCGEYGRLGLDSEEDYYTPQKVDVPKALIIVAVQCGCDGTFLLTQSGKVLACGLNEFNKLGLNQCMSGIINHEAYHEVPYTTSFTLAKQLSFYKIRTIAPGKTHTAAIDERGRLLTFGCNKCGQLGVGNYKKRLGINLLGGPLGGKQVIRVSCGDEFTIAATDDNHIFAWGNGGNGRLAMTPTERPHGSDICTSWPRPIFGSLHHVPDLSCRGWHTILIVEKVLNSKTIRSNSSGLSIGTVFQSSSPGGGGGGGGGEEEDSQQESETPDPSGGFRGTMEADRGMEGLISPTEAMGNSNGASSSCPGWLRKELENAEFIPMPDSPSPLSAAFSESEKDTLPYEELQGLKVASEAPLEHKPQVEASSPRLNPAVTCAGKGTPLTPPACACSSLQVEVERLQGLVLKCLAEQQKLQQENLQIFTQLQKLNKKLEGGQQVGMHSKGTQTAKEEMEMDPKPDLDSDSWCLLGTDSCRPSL
The settings on record: at 0.1 µM.

For `CS(=O)(=O)CCNCc1nc(-c2ccc3ncnc(Nc4ccc(F)c(Cl)c4)c3c2)cs1`, the inhibition was 2.88% in [1]; -0.13% in experiment [2]; 1.85% in experiment [3]; 2.32% in [4]; 2.06% in experiment [5]; 3.94% in [6]. Besides, the inhibition in experiment [7] is 4.01%; in [8], -1.48%; in [9] it was 1.7%; in experiment [10], 0.58%.
With `COc1ccc(-c2nn3ncccc3c2-c2ccnc(Nc3ccc(Cl)c(C(F)(F)F)c3)n2)cc1`, the inhibition came out at 5.7% in experiment [1]; 1.43% in experiment [2]; 2.51% in experiment [3]; 2.35% in experiment [4]; 1.82% in experiment [5]; 3.06% in experiment [6]. Further, the inhibition in [7] came to 2.55%; in [8] it was 3.34%; in experiment [9], 3.28%; in experiment [10] it was 6.79%.
With `O=C1NC(=O)C(N2CCc3ccccc32)=C1c1ccc(Cl)cc1`, the inhibition in [1] was 3.58%; in experiment [2], 3.18%; in experiment [3], 2.69%; in experiment [4], 6.49%; in experiment [5] it was 7.76%; in experiment [6] it was -0.04%. Besides, the inhibition is -0.02% in [7], 6.9% in [8], 4.24% in experiment [9] and 5.67% in experiment [10].
For the molecule `CCn1c(-c2nonc2N)nc2c(C#CC(C)(C)O)nc(OC[C@@H](N)c3ccccc3)cc21`, the inhibition in experiment [1] was 34.9%; in experiment [2], 0.04%; in [3], 3.08%; in experiment [4], -1.09%; in experiment [5], 1.53%; in experiment [6], -0.14%. Moreover, the inhibition in experiment [7] is 3.35%; in experiment [8] it was 0.12%; in experiment [9], -0.33%; in [10], -3.59%.
Regarding `Cc1nnc(-c2ccc(C)c(-c3ccc(C(=O)Nc4cccc(C#N)c4)cc3)c2)o1`, the inhibition in experiment [1] was 6.02%; in experiment [2], 1.56%; in [3], 4.44%; in experiment [4], 3.25%; in [5], 2.64%; in experiment [6], 1.65%. Further, the inhibition turned out to be 0.35% in [7], 3.44% in experiment [8], 3.07% in experiment [9] and 5.36% in experiment [10].
For the molecule `COc1ccc(COc2ccc(Cc3cnc(N)nc3N)cc2OC)cc1`, the inhibition is -2.21% in experiment [1]; 1.41% in experiment [2]; 1.56% in experiment [3]; -0.14% in [4]; -1.4% in experiment [5]; -0.54% in [6]. In addition, the inhibition in experiment [7] is -3.71%; in [8] it was 2.81%; in [9], 1.75%; in experiment [10], 0.22%.
On to `CC1=C(C(=O)Nc2ccc3[nH]ncc3c2)C(c2ccc(F)cc2)NC(=O)N1` (stereo not given), for which the inhibition in experiment [1] was determined as 4.43%; in experiment [2], 2.09%; in experiment [3] it was 4.56%; in experiment [4] it was 3.07%; in experiment [5], 2.73%; in [6], 0.8%. Moreover, the inhibition was 0.71% in experiment [7], 3.54% in experiment [8], 2.72% in experiment [9] and 2.85% in experiment [10].
Turning to `CCn1c(-c2nonc2N)nc2ccncc21`, the inhibition came out at 0.86% in [1]; 1.01% in [2]; 0.07% in experiment [3]; 2.29% in experiment [4]; 1.09% in [5]; 2.53% in experiment [6]. For the same molecule, the inhibition in experiment [7] was -2.93%; in [8], 3.2%; in experiment [9], 2.01%; in experiment [10] it was 0.35%.
